NS1 inh – blocks influenza NS1 protein function; 0.4% of 270,000 active; Potency, µM (top dose mostly 46.1 µM), inactives show top-dose activity, positive = more growth; calls by dose curve; also: potency is read from the fitted curve at half-maximal effect; actives are rising curves; nearly all actives have a fitted effect of over 50% in size
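S. cerevisiae expressing influenza A NS1, grown in glucose, washed, then diluted 1:100 into pH 6.0 -URA galactose medium with 23 nl compound. Growth recovery read as OD600; NS1-free strain serves as control.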
Shiga toxin inh – inhibitors of Shiga toxin in Vero cells; AID 2315; 9.2% of 290,000 active; Vero cells, Shiga toxin protein synthesis inhibition reporter; inhibition, % at 38.7 µM; in the data active = inhibition mostly above about 28%, no sharp cut-off; inactive = mostly below about 43%; also: 0% is about no effect
AmpC inh detg – inhibitors of E. coli AmpC beta-lactamase with detergent. AID 485294. 0.041% of 370,000 active. AmpC hydrolysis of nitrocefin, absorbance 480 nm, 0.01% Triton. Potency, µM (titrated, usually from 114 µM), without a hit: at the highest dose activity change, negative = inhibition, actives largely listed as inhibitors. P00811;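 also: potency is read from the fitted curve at half-maximal effect; 0% = no-compound wells and -100% = no-enzyme wells; nearly all actives have a fitted effect of over 25% in size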
Target sequence (P00811 whole entry, looked up): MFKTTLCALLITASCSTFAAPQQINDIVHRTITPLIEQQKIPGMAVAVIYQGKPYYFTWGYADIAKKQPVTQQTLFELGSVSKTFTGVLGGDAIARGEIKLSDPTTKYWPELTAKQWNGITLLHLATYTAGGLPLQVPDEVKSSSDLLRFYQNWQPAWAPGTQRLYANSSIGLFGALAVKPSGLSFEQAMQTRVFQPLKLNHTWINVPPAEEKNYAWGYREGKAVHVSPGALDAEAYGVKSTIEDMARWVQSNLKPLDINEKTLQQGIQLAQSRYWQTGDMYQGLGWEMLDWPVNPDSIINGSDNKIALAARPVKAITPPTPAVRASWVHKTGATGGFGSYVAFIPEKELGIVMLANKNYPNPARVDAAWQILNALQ
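20 mM phosphate pH 7.0 + 0.01% (detergent screen) or 0.0001% Triton X-100; 5.3 nM AmpC reagent; cpd preinc 15 min RT; nitrocefin (800 uM stock) to start; A480 q20 s × 4 min; Activity was normalised to no-enzyme and no-compound control wells.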
AmpC inh no detg – blocks E. coli AmpC beta-lactamase in detergent-free assay. AmpC nitrocefin hydrolysis, absorbance 480 nm, 0.0001% Triton. 0.52% of 330,000 active. Potency, µM (highest dose often 57.1 µM), for inactives: at the top dose activity change, negative = inhibition, actives largely listed as inhibitors. AID 485341. P00811;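 also: potency is read from the fitted curve at half-maximal effect; plate controls were no compound for no effect and no enzyme for full effect; nearly all actives have a fitted effect of over 20% in size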
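AmpC (5.3 nM in the dispensed reagent) in 20 mM phosphate pH 7.0 with 0.01% (detergent screen) or 0.0001% Triton X-100 was preincubated with compounds for 15 min at room temperature. Nitrocefin was then added from an 800 uM solution, and hydrolysis was followed at 480 nm.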
CHX counter – affects cycloheximide protein synthesis inhibition readout, counter-screen; cell reporter, cycloheximide protein synthesis inhibition counterscreen; max response, %; 12% of 300,000 active; AID 2314; in the data active = max response mostly above about 13%, no sharp cut-off; inactive = mostly below about 14%; also: read at 38.3 µM for the half of the compounds with a filed dose; 0% is about no effect
The depositor's hits bear a star; ? = inconclusive; . = no result shown; + = active, no number. The entries come from a sample that favours hits as a whole. Unless noted, calls follow the shape of the dose curve; as a rule, active = well fitted curve in the direction sought with a large enough effect; inconclusive = small, poorly fitted or top-dose-only effect, or another doubt; inactive = no such curve, though single readings can be large; an effect the other way counts as inactive or inconclusive.

SMILES	NS1 inh	Shiga toxin inh	AmpC inh detg	AmpC inh no detg	CHX counter
CC(=O)Nc1ccc(-c2ccc(NC(C)=O)cc2)cc1	.	60.0*	6.6%	-13.2%	32.6*
CN(C(=O)c1ccc(Br)o1)C1CCCCC1	-5.4%	67.5*	-12.6%	-16.6%	33.1*
CSc1nnc(-c2sc3cc(Cl)ccc3c2Cl)n1C	-47.0%	-7.0	2.1%	-12.0%	-0.4
CCCC(=O)Oc1c(Sc2ccc(Cl)cc2)c(C)nn1-c1ccccc1	.	.	-3.0%	.	.
CCOc1ccc(CNC(=O)c2ccc(Sc3ccc(C)cc3)c(N)c2)cc1OC	.	.	-3.0%	.	.
Cc1ccc(-c2nnc(N)s2)cc1	-4.7%	65.9*	?	-6.1%	42.9*
O=C1c2ccccc2S(=O)(=O)N1Cc1ccccc1[N+](=O)[O-]	-6.8%	3.2	-6.0%	-13.1%	-0.7
Cc1ccc(-c2nc(Nc3ccc(O)cc3)c3ccccc3n2)cc1	-1.8%	55.7	-11.0%	?	13.8*
O=C(Nc1ccc(Cl)cc1)c1ccc2c(c1)N(Cc1ccccc1)C(=O)c1ccccc1S2(=O)=O	.	.	-0.3%	.	.
COc1ccc(N(Cc2cccs2)C(=O)Nc2ccccc2)cc1	.	.	33.6%	.	.
Cc1ccc(NC(=O)Cn2cnc3sc(C)c(S(=O)(=O)N4CCN(c5ncccn5)CC4)c3c2=O)cc1F	.	.	15.9%	.	.
CN(C)c1cccc(-c2nnc(SCCCC#N)o2)c1	1.2%	90.9*	-4.4%	1.1%	49.3*
CC(/C=N/NC(=O)c1cc(C(C)C)[nH]n1)=C\c1ccccc1	15.8%	17.7	-4.7%	-22.9%	-1.3
COC(=O)Sc1nnc(-c2ccc(Br)cc2)o1	-246.0%	-17.5	2.0%	-14.9%	5.8
Cc1c(C(=O)N2CCC[C@H]2CO)oc2c(F)cccc12	8.6%	35.9*	?	-10.6%	23.9*
COc1ccc(NC(=O)C2CCN(C(=O)Nc3ccccc3)CC2)cc1S(=O)(=O)N(C)C	.	.	0.8%	39.9%	.
CCCc1cc(=O)[nH]c(SCC(=O)NC)n1	-2.8%	39.9	-14.0%	-24.7%	-2.0
Cc1cc(C)c(NC(=O)c2sc3nc(C)cc(C)c3c2NC(=O)c2ccccc2)c(C)c1	.	.	-0.8%	.	.
CCc1ccccc1NC(=O)CN(c1cc(C(F)(F)F)ccc1Cl)S(=O)(=O)c1ccccc1	.	.	-10.0%	.	.
O=C(Nc1ccc2nc(-c3ccccc3)[nH]c2c1)c1cccs1	-0.7%	38.8	0.3%	-33.5%	32.0*
Cc1ccc(S(=O)(=O)N(Cc2ccccc2)c2ccccc2C(=O)N2CCCCC2)cc1	-29.7%	-8.5	-2.1%	51.0%	-4.1
CCCN1C(=O)c2ccc(C(=O)Nc3cc(C)ccc3O)cc2C1=O	19.7%	139.0*	-2.3%	-17.1%	55.9*
Cc1cccc2cc(CN(Cc3nnnn3Cc3ccco3)C3CCCC3)c3nnnn3c12	-0.4%	29.4*	6.0%	-2.0%	10.4
Cc1ccc(-c2nn(-c3ccccc3)cc2/C=N/NC(=O)c2ccc(Br)o2)cc1	-8.9%	35.9*	-1.2%	-26.4%	24.1*
COc1ccc(N=Cc2[nH]c3ccccc3c2O)cc1	.	42.2*	2.2%	-9.1%	30.6*
SMILES	NS1 inh	Shiga toxin inh	AmpC inh detg	AmpC inh no detg	CHX counter
COc1cc(NC(=O)c2cc3nc(-c4ccccc4)cc(-c4ccccc4)n3n2)c(OC)cc1Cl	.	.	13.5%	.	.
Cc1c(C)c2ccc(OCC(=O)NCc3ccccn3)cc2oc1=O	6.4%	-7.4	-9.4%	-6.8%	-6.1
COc1ccc2c(c1)CC/C(=C/c1ccccn1)C2=O	-32.2%	99.5*	-4.7%	-24.4%	55.2*
CN(CC(=O)Nc1ccccc1Cl)CC(=O)N(C)c1c(N)n(Cc2ccccc2)c(=O)[nH]c1=O	.	.	.	2.7%	.
CCC(=O)NC(=S)Nc1ccc(NC(=O)c2cccc([N+](=O)[O-])c2C)cc1	1.6%	-10.5	-6.9%	-30.0%	-2.3
CNS(=O)(=O)c1cn(CC(=O)N2CCN(c3ccc(C)cc3C)CC2)cc1S(=O)(=O)NC	.	.	26.9%	.	.
COc1cc(NC(=O)c2c(OC)cccc2OC)ccc1NC(=O)c1cc2ccccc2o1	7.3%	.	-15.7%	57.5%	22.3*
CN(CC(=O)Nc1ccc(F)cc1F)S(=O)(=O)c1ccc(C(=O)N2CCOCC2)s1	.	.	3.0%	.	.
O=C(Nc1ccc(NC(=O)C2CC2)nc1)c1ccccn1	-23.8%	61.9*	-13.9%	-10.0%	18.0*
Cc1sc2ncnc(SCC(=O)c3ccc4c(c3)OCCO4)c2c1-c1ccccc1	-9.2%	4.0	-16.3%	-47.6%	0.3
COc1ccccc1C(=O)Nc1nc2ccc(S(C)(=O)=O)cc2s1	-9.7%	+	1.4%	-7.0%	17.2*
Cc1ccc(O)c(N=Nc2ccc(S(=O)(=O)N3CCCC3)cc2)c1	-6.2%	42.2*	2.6%	-1.3%	27.4*
Cn1c(CN2CCN(C(=O)c3ccccc3)CC2)nc2cc([N+](=O)[O-])ccc21	0.9%	46.2*	-13.7%	3.8%	18.6*
CCOc1ccccc1-n1nnnc1SCC(=O)N1CCCC1=O	.	.	.	-4.8%	.
CN(c1ccc(OCC(=O)N2CCOCC2)cc1)S(=O)(=O)c1ccc(Cl)cc1	.	11.0	?	49.0%	6.4
Cc1ccsc1/C=C/c1ccc2ccccc2n1	-83.6%	67.0*	-0.5%	-29.5%	27.8*
Cc1nc2scc(-c3cccs3)c2c(=O)o1	1.5%	21.1	7.9%	-18.5%	-4.0
Cc1ccc2nc(-c3ccc(NS(=O)(=O)c4ccccc4)cc3)sc2c1	14.0%	+	-0.9%	-41.1%	29.3*
CC(C)CCNC(=S)Nc1ccc(Br)cc1	-34.3%	47.9*	-15.5%	-12.6%	30.0*
CC(=O)c1cccc(Nc2nc(-c3cccc([N+](=O)[O-])c3)cs2)c1	-19.7%	103.3*	1.2%	-32.4%	38.2*
O=C(CN1CCN(C(=O)c2ccc(-c3nc4ccccc4s3)o2)CC1)Nc1ccc(F)cc1	.	.	0.7%	192.5%	.
CCC(=O)N1CCc2cc(Br)cc(S(=O)(=O)N3CCN(c4cccc(Cl)c4)CC3)c21	.	.	-3.6%	.	.
COC(=O)c1c(C)[nH]c(/C=N/Nc2ccccc2)c1C	0.8%	60.5	-4.3%	-8.3%	20.5*
CCn1c(C(=O)NCc2ccc(OC(C)C)cc2)cc2oc3ccccc3c21	.	.	16.8%	.	.
COc1ccc(NCc2ccc3c(c2)OCO3)cc1Cl	-54.5%	43.4*	1.1%	-60.8%	21.8*
CCOc1cccc(C(=O)N(Cc2ccc(CC)cc2)C2CCS(=O)(=O)C2)c1 (stereo not drawn)	.	.	-0.8%	.	.
COc1ccc(-n2c(C)cc(/C=C3\SC(=O)NC3=O)c2C)cc1	-2.7%	58.3*	-19.4%	-35.6%	41.6*
Cc1ccccc1OCC(=O)Nc1ccc2[nH]ncc2c1	-26.0%	16.4	-1.0%	-17.1%	14.6*

Source: PubChem (National Center for Advancing Translational Sciences (NCATS))
